# Compounds without any hit were thinned out: in the full panel of roughly 79,000, 15% have a hit. A number with no mark means an inactive call. Activity calls are given as the source filed them. Cut-off read from the data, not from the text of the source: active = growth inhibition above about 70%; inactive = the rest.
# Legend:
# [1] = NCI Yeast Anticancer Drug Screen. Data for the rad50 strain (AID 155);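 note: 0% = growth of vehicle-only cultures of the same strain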; conditions: S. cerevisiae rad50 strain growth inhibition; at 50.0 µM; active compounds read high
# In short: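 Compounds were tested on a yeast strain with an engineered DNA damage repair alteration; the reported value is growth inhibition normalised to vehicle treatment.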
# [2] = NCI Yeast Anticancer Drug Screen. Data for the mec2-1 strain (AID 157); conditions: S. cerevisiae mec2-1 strain, at 50.0 µM, active compounds read high
# In short: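 Using mec2-1 yeast: add compound, measure growth, express inhibition versus vehicle-treated cultures.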
# [3] = NCI Yeast Anticancer Drug Screen. Data for the sgs1 mgt1 strain (AID 161);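 note: 0% = growth of cultures given vehicle only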; conditions: S. cerevisiae sgs1 mgt1 strain, at 50.0 µM, active compounds read high
# In short: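 Growth of a repair-deficient yeast mutant was monitored after compound treatment and expressed as inhibition relative to vehicle-treated cultures.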
# [4] = NCI Yeast Anticancer Drug Screen. Data for the cln2 rad14 strain (AID 165);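 note: 0% = growth equal to vehicle treated cultures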; conditions: S. cerevisiae cln2 rad14 strain, at 50.0 µM, active compounds read high
# In short: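 Yeast strain cln2 rad14, bearing defects in cell cycle control and DNA repair, serves as the test system; values reflect growth inhibition compared with vehicle.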
# [5] = NCI Yeast Anticancer Drug Screen. Data for the bub3 strain (AID 167); conditions: S. cerevisiae bub3 mutant strain, at 50.0 µM, active compounds read high
# In short: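 Growth of a checkpoint-deficient yeast mutant is measured after compound exposure. Values represent inhibition relative to vehicle.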
# [6] = NCI Yeast Anticancer Drug Screen. Data for the mlh1 rad18 strain (AID 175); conditions: S. cerevisiae mlh1 rad18 strain growth inhibition; at 50.0 µM; active compounds read high
# In short: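 Steps: expose repair-defective yeast to compound; measure growth; express inhibition against vehicle-treated controls.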
SMILES,growth inhibition [1],growth inhibition [2],growth inhibition [3],growth inhibition [4],growth inhibition [5],growth inhibition [6]
CCCC1(c2ccccc2)SCC(=O)NC1=O (stereo not drawn),31.3%,-0.2%,-16.6%,-25.6%,-14.2%,-25.9%
[O-][n+]1ccc(Cl)cc1,-4.15%,-14.8%,-19%,-15.2%,-10.1%,-9.35%
CCCC1([N+](=O)[O-])CCC(C)(O)C(/C(C)=N\O)C1 (stereo not drawn),7.05%,-9.5%,25.5%,-0.15%,26.1%,40.2%
CNC(=O)c1ccccc1O,21.2%,8.55%,5.65%,11.3%,5.15%,2.35%
Cc1ccc2ccccc2c1Cc1c(C=O)[nH]c(=S)[nH]c1=O,94.7% (active),90.8% (active),97% (active),82.5% (active),90.5% (active),98.8% (active)
Nc1ccccc1/C=C(\C(=O)O)c1ccccc1,-19.9%,-4.45%,14.8%,12.4%,-0.6%,11.4%
CC(C(=O)c1ccc(Cl)cc1)/C(=N/NC(=O)NN)C(=O)Nc1cccc(C(F)(F)F)c1 (stereo not drawn),-8.45%,-16.6%,-58.5%,-56%,18.6%,-6.95%
N#CCCC1(c2ccccc2)CCC/C(=C/c2ccccc2)C1=O (stereo not drawn),11.8%,14.1%,1.7%,7.1%,17.4%,3%
COc1ccc(/C=C2\Cc3ccccc3C2=O)cc1OC,-0.05%,-10.2%,-9.85%,8.25%,-25.4%,-1.5%
CCN1CC(O)c2cc(N=NC(N)=O)c(O)cc21 (stereo not drawn),-3.3%,14.9%,3.1%,-8.85%,3.85%,23%
COCC(O)CN1CCN(c2ccccc2OC)CC1 (stereo not drawn),-16.5%,-16.6%,-7.3%,-14.2%,25.6%,-13.2%
O=C(O)c1cc(CC2Cc3cc4c(cc3C2=O)CCC4)cc2c1CCC2 (stereo not drawn),-27.4%,-30.1%,-21.6%,6.05%,-18.8%,-21.8%
C=C(c1ccccc1)N1N=NC2CCOC21 (stereo not drawn),-4.25%,-10%,4.2%,-20.6%,-16.8%,-8.65%
CC(O)(C#Cc1ccccc1)c1nc2ccccc2s1 (stereo not drawn),1.2%,-5%,-4.95%,-7.65%,17.2%,4.35%
COc1cc(C=O)ccc1OC(C)=O,-33.3%,-15.3%,-35.9%,-31.4%,-10.6%,-24.3%
Nc1ccc(SCCC(=O)O)cc1,18.9%,0.7%,-0.25%,2.1%,5.95%,-13.3%
CCC1SC(N)=NC1=O (stereo not drawn),16.1%,9.65%,24.7%,20.4%,10.2%,5.55%
CC(C)COCC1COC2(OCC(C)(C)C2OC(=O)Nc2ccccc2)O1 (stereo not drawn),5.55%,-0.6%,-12.4%,-5.6%,5.95%,17.6%
CCCCCCCCCCCCCCC(=O)Cl,9%,7.25%,5.8%,8.2%,-9.95%,8.85%

SMILES,growth inhibition [1],growth inhibition [2],growth inhibition [3],growth inhibition [4],growth inhibition [5],growth inhibition [6]
Cc1cc(=O)n(-c2ccccc2)c(=O)n1-c1nc2ccccc2[nH]1,19%,-8.4%,14.7%,3.65%,-4.35%,32%
NC(=O)c1cccc2c1OCO2,-8.75%,9.7%,-7.35%,-10.6%,-0.6%,-5.25%
O=C(c1ccccc1)C1C(c2ccccc2)N1C(=O)c1ccccc1 (stereo not drawn),9.8%,16.4%,6.35%,-1.3%,35.6%,12.9%
Cc1c(C#N)c2n(c1C)CCN2,-14.3%,-14.1%,-9.2%,-36%,-5.65%,-4.45%
CC(=O)OC(C(=O)N(c1ccccc1)c1ccccc1)c1ccccc1 (stereo not drawn),3.5%,27.4%,10.9%,18.2%,7.35%,16.1%
C#CC(N)=O,-9.6%,11.4%,-0.6%,-20.6%,-6%,4.4%
COc1ccccc1Oc1ccccc1,-20.7%,-61.3%,-8.6%,13.6%,-34%,20.8%
O=C(Nc1ccccc1Cl)NC1CCCCC1,5.1%,-0.55%,5.35%,18.7%,17.1%,5.8%
CC(C)C(NC(=O)OC(c1ccccc1)c1ccccc1)C(=O)NC(CSC(c1ccccc1)(c1ccccc1)c1ccccc1)C(=O)NCC(=O)OCc1ccccc1 (stereo not drawn),4.45%,5.75%,4.55%,-19.1%,-10.8%,27.2%
CC(C)NCCN,17.4%,0.3%,18.8%,11.3%,12.7%,23.4%
CCC(C)(O)C(C)(O)CC (stereo not drawn),-6.55%,-13.8%,15.4%,17.6%,-13.8%,-8.8%
Cc1onc(-c2ccccc2)c1C(=O)N1CCCN2C(=O)c3ccccc3C21 (stereo not drawn),-0.3%,-11.1%,15.8%,2%,22.3%,15.8%
Cc1nn(-c2nc(-c3ccc(Br)cc3)cs2)c(C)c1C,12.9%,-4.9%,-9.95%,9.6%,5.65%,3.45%
COc1cccc(C(Nc2nncs2)Nc2nncs2)c1,3.1%,-9.2%,-8.45%,13.9%,-20.3%,16.1%
CC1CCN(C(=O)C(c2ccccc2)c2ccccc2)CC1,27%,-7.05%,-3.1%,-18.8%,1.2%,-4.75%
Cn1c(=O)nc2n(C)c3ccccc3cc-2c1=O,9.95%,-12.4%,-3.95%,-6.85%,-12.7%,1.8%
C/C=C(\C(=C\C)c1ccc(OC(=O)c2ccccc2)c(C2CCCCC2)c1)c1ccc(O)c(C2CCCCC2)c1,49%,34.5%,44.9%,30.4%,2.95%,45.8%
N#Cc1nc(C2=C(Cl)c3ccccc3OC2)[nH]c1C#N,40%,42.9%,46.5%,56.5%,50.6%,31.8%
CC(=O)c1ccc2cc(Cl)ccc2c1,30.2%,3.45%,3.5%,-29.9%,0.35%,4.2%

# Reference: PubChem BioAssay (NCI)
